Laboratory results reported in ChEMBL document CHEMBL3988442, “University of Dundee, Small-Polar-MMV Screening Library” (2021).
The campaign covered roughly 48,000 compounds. About 13,000 (27%) showed an effect of 50% or more. The list shows a part of the results.

Test system: Wolbachia pipientis
Assay: Anti-Wolbachia Cell-Based Screen
Format: functional
Design: scale not given: in the data most compounds retested in dose-response had high values
Conditions: 5 µM

| Compound | Percent Effect |
| --- | --- |
| O=C(O)CN1CCC2(CCc3ccccc32)CC1 | -5.092% |
| Cc1cc(C2CCCN2CCCS(=O)(=O)c2ccccc2)no1 (configuration not stated) | -10.32% |
| O=C1CCSCC(C(=O)N2CCCC2)N1 (configuration not stated) | -10.11% |
| O=C(C1CCOCC1)N1CCc2ncnc(-c3ccc(F)cc3)c2CC1 | -7.65% |
| O=C(O)C(F)(F)F.O=C1CC2(CCN(CC3CC3)C2)CN1c1ccc2c(c1)OCO2 (configuration not stated) | -8.293% |
| N#Cc1ccnc(N2CCN(C(=O)NC3CCS(=O)(=O)C3)CC2)c1 (configuration not stated) | 5.841% |
| CNC(=O)[C@H]1C[C@@H]2CN(C(=O)c3ccc(C)o3)C[C@@H]2N1S(C)(=O)=O | 94.93% |
| CN(CCO)C[C@@H]1CN(Cc2ccccc2-c2ccccc2)C[C@@H]1CO | -1.449% |
| CCc1cnc(N2CCN(Cc3ccno3)CC2)s1 | 1.528% |
| Cc1ccc(CN2CCC3(C2)C(=O)N(CC(C)C)c2ccccc23)s1 (configuration not stated) | 8.577% |
| O=C(c1cncc(N2CCC3(CC2)NCCNC3=O)n1)N1CCCCC1 | -23.93% |
| O=C(O)c1cc(-c2ccoc2)cc(S(=O)(=O)N2CCSCC2)c1 | 11.83% |
| COCc1ccccc1C(=O)N1CCCC(n2nc(C)cc2C)C1 (configuration not stated) | 4.248% |
| Cc1noc([C@@H]2CC[C@@H]3[C@@H](CCN3c3nnc(C)s3)O2)n1.O=C(O)C(F)(F)F | 108.3% |
| O=C(C1CCC1)N1CCCC(c2ccnc(Nc3cnccn3)n2)C1 (configuration not stated) | 48.97% |
| O=C1NCC2(CCCN(Cc3ccc(F)cc3)C2)Oc2ccccc21 (configuration not stated) | 110.4% |
| COc1ccc(Cl)cc1C(=O)N1C[C@H](C(C)C)[C@@H](N)C1 | 105.5% |
| O=S(=O)(Nc1ccc(N2CCOCC2)cn1)c1ccc(F)cc1 | -10.45% |
| Cc1ccc(S(N)(=O)=O)cc1C(=O)NC1CCCC1 | 60.38% |
| CC(C)N(CCNCc1ccc(C#N)cc1)C1CC1 | -21.35% |
| O=C(O)C(F)(F)F.c1cnc(N2CCO[C@H]3CN(CC4CCOC4)C[C@H]32)cn1 (some centres not stated) | 122.8% |
| COc1ccc(Nc2cc(C)nc(C)n2)cc1N1CCCC1=O | -4.769% |

| Compound | Percent Effect |
| --- | --- |
| CCC(CC)C(=O)NS(=O)(=O)c1ccc(C#N)cc1C(F)(F)F | 103.7% |
| CC(C#N)NS(=O)(=O)c1ccc2c(c1)N(C)CCC2 (configuration not stated) | -3.388% |
| CC1(NC(=O)CC2CCc3ccccc32)CCOCC1 (configuration not stated) | -18.69% |
| Cn1ccnc(Nc2ccc3c(c2)CCN3C(=O)c2ccoc2)c1=O | 61.04% |
| Cc1ccc(CNC(=O)CNCC2CCN(CCO)CC2)s1 | 0.4784% |
| CC(C)NC(=O)Nc1ccc(-c2nc3c([nH]2)CCNC3)cc1 | 8.53% |
| CO[C@H]1C[C@@H]2CN(C(=O)Cc3ccc(C)s3)C[C@@H]2C1 | 123.2% |
| CCS(=O)(=O)N1CC(c2nc(-c3ccncc3)no2)C1 | -18.6% |
| CC(C)c1nncn1CCNC(=O)c1c(O)cc(F)cc1F | 158.6% |
| CCN1CC2(CC1=O)CN(C(=O)C(C)C)CCN(S(=O)(=O)CC)C2 (configuration not stated) | 12.11% |
| Nc1cc2c(nn1)CCN(C(=O)CCc1ccc3c(c1)OCO3)C2 | -16.52% |
| C1CN(c2nc(C3CC3)ns2)CCO1 | -22.29% |
| CNc1cc(C2CCCN2C(=O)c2ccc3oc(=O)n(C)c3c2)ccn1 (configuration not stated) | -0.2257% |
| CC(=O)NCC(=O)N1Cc2nc(COCc3csc(C)n3)oc2C1 | 5.619% |
| Cc1nonc1CN1CC[C@@](O)(C2CCOCC2)[C@H](C)C1 | -5.747% |
| N#Cc1cccc(CNc2cc(CO)ccc2Cl)c1 | -41.9% |
| CCOC(=O)[C@@H]1[C@@H](O)C(=O)N(C)C12CCN(C(=O)c1ccco1)CC2 | 104.5% |
| O=C(NCc1ccccn1)c1cncc(C2CCCN2)n1 (configuration not stated) | 138.1% |
| CC(CNC(=O)c1nnn(-c2ccccc2)c1C(F)(F)F)N(C)C (configuration not stated) | 5.891% |
| Cc1ccc(C#N)c(N2CCC(c3nccn3Cc3cscn3)CC2)n1 | -1.954% |
| Cc1cccc(C)c1OC1CN(C(=O)C2CCCN(C(=O)N(C)C)C2)C1 (configuration not stated) | -13.19% |
| CN(C)CCN(C)c1nc(CCc2ccccc2)nc2c1cnn2C | 4.899% |

| Compound | Percent Effect |
| --- | --- |
| CCC1CN(C(=O)Cc2coc(-c3ccccc3)n2)CCO1 (configuration not stated) | -15.78% |
| Cn1nc(CNc2ncccn2)c2c1CN(c1cnccn1)CC2 | 89.69% |
| Cc1cc(CN[C@H](C(N)=O)[C@@H](C)O)c(C)s1 | -13.15% |
| Cn1cccc1C(=O)N1C[C@H]2CN(CCN3CCCC3)C(=O)[C@H]2C1 | -3.388% |
| COC(C)c1cccc(NCc2cccs2)c1 (configuration not stated) | 2.749% |
| CC(=O)c1ccccc1-c1cc(C(=O)O)cc(S(=O)(=O)NC(C)C)c1 | 0.5422% |
| CC(NC(=O)COc1ccc(F)cc1)c1nnc2n1CCCCC2 (configuration not stated) | -2.87% |
| COc1c(C(=O)N2CCNC(=O)C2)cnc2c1c(C)nn2C | 124.2% |
| Cc1nc(N(C)CCN(C)C)c2cnn(C)c2n1 | -4.82% |
| Cn1ncc(N2CCOC(CCNC(=O)NC(C)(C)C)C2)cc1=O (configuration not stated) | 101.8% |
| CCOc1ccccc1-n1c(C2CC(=O)N(C)C2)n[nH]c1=O (configuration not stated) | 114.8% |
| Cc1cc2c(c(-c3cncc(C(=O)N4CCCC4)n3)c1)OC(CN)C2 (configuration not stated) | 3.308% |
| COC(=O)C1(NCc2nc(C)c(C)o2)CCC(C)CC1 (configuration not stated) | -8.144% |
| Cc1ccc(C)c(C(NC(=O)C2CC2)c2cccnc2)c1 (configuration not stated) | -2.241% |
| O=C(c1ncn2c1CNS(=O)(=O)c1ccccc1-2)N1CCCCC1 | -12.5% |
| COc1ncccc1NC(=O)N1CCOCC1C (configuration not stated) | 13.85% |
| COc1c(CNCc2cccnc2N2CCOCC2)c(C)nn1C | 98.1% |
| CSCc1ccc(C(=O)N2CCN(CC(C)O)CC2)cc1 (configuration not stated) | 99.74% |
| COc1c(CNCc2cccc(Cn3ccnc3)c2)c(C)nn1C | -8.562% |
| COCc1nc2cc(NCc3cc[nH]n3)ccc2o1 | -2.175% |
| COCCN1CCO[C@H]2CN(C(=O)c3cccs3)C[C@H]21.O=C(O)C(F)(F)F | -7.528% |
| CC(C)c1n[nH]c(C(=O)Nc2ccncc2)c1Br | -16.38% |

| Compound | Percent Effect |
| --- | --- |
| O=C(CCC1CCCO1)NS(=O)(=O)c1ccc(Cl)cc1 (configuration not stated) | -0.06204% |
| Cc1nccn1-c1cccc(C2CCCN(C3CCCC3)C2)n1 (configuration not stated) | 98.22% |
| Cc1cccc(NC(=O)c2ccc(-n3cncn3)nn2)n1 | -9.734% |
| Cc1cccc(CN2CCC(c3nnsc3S(C)(=O)=O)CC2)n1 | 122.9% |
| COCC(=O)NCCc1ccc(I)s1 | -6.07% |
| CCOc1ccc(C#N)cc1NCC(=O)OC | 115.5% |
| CC(C)CC(O)C1CCN(C(=O)c2ccc(C(C)C)[nH]c2=O)CC1 (configuration not stated) | -16.76% |
| CS(=O)(=O)NCC(=O)N[C@H]1CN(CC2CC2)C[C@@H]1c1ccccc1 | 5.176% |
| Cc1nc(-c2ccco2)ccc1C(=O)N1CCCC1Cn1cccn1 (configuration not stated) | -3.884% |
| CN(C)c1nccc(C2CN(c3cnccn3)CCO2)n1 (configuration not stated) | 85.29% |
| CCOc1ccc(C(C)Nc2ncnc3c2CCNC3)cc1OCC (configuration not stated) | -5.441% |
| c1cnc(N2CCC(C3CCN(CCCn4cccn4)C3)CC2)nc1 (configuration not stated) | 5.409% |
| COCC(=O)Nc1cnc(N2CCOCC2)nc1 | -9.684% |
| O=C1NCC2(CCCN(C(=O)c3ccc4c(c3)OCCO4)CC2)O1 (configuration not stated) | 12.75% |
| Cc1[nH]ncc1CCCNC(=O)N1CCC(C(N)=O)CC1 | -4.643% |
| CCC(=O)N1CCCN(C(=O)C2SCCc3sccc32)CC1 (configuration not stated) | 13.84% |
| CCN(CC)C(=O)C1CCCN1C(=O)c1cccc(-n2cnnn2)c1 (configuration not stated) | 98.96% |
| CCc1nccn1CC(=O)N1C[C@H]2CC[C@@H]1CN(C(=O)N(C)C)C2 | 6.839% |
| COc1cc(NCCNC(=O)c2cc[nH]c2C)cc(OC)c1 | -11.29% |
| CC(C)COCCC(=O)NS(=O)(=O)c1ccc(Cl)s1 | 13.2% |
| CCN(CC)C(=O)[C@@H]1C[C@@H](NC(=O)c2cccn2C2CC2)CN1C | 0.5236% |
| Cc1nc(C)n(CC2CN(CCc3ccncc3)CCO2)n1 (configuration not stated) | -6.873% |

| Compound | Percent Effect |
| --- | --- |
| CC(C)[C@H]1CN(Cc2c[nH]cn2)C[C@@H]1NC(=O)CC1CCC1 | -5.041% |
| Cc1cc(CN2CCN(c3nn4cc(C)nc4s3)CC2)on1 | 9.459% |
| Cc1noc(C)c1C(=O)N(C)Cc1nc(-c2ccccn2)no1 | -7.046% |
| Cc1cc(=O)c2ccccc2n1CC1CCN(C(C)C)C1 (configuration not stated) | -7.176% |
| CC(=O)N1N=C(Cc2ccccc2)OC1C(=O)NCC(C)C (configuration not stated) | 119.9% |
| CCc1c(C)sc(NC(=O)CN2CCN(CC)CC2)c1C(=O)OC | -10.89% |
| O=C(O)C(F)(F)F.O=C([C@H]1CN(Cc2ccc(F)cc2)C[C@H]2OCC[C@@H]12)N1CCCO1 | 1.984% |
| CN(Cc1cn2c(n1)CN(C1CCOC1)CC2)Cc1ccco1.O=C(O)C(F)(F)F.O=C(O)C(F)(F)F (configuration not stated) | -12.79% |
| CCc1cnc(NCc2nc(COC)no2)nc1 | 3.706% |
| Cc1nn(C)c(N(C)C)c1CNCc1cnn(Cc2ccccc2)c1 | 0.347% |
| CC(C)CCN1CCc2cc(C(=O)N(C)C)c(NCC3CC3)nc2CC1.O=C(O)C(F)(F)F.O=C(O)C(F)(F)F | 98.43% |
| CC(=O)N(C)CC(=O)NC1(c2ccc(Br)cc2)CC1 | -3.81% |
| CN(C)S(=O)(=O)N1CC[C@]2(O)CCN(c3cc(C#N)ccn3)C[C@@H]2C1 | -4.757% |
| CN(Cc1cccnc1)[C@@H]1CN(C(=O)CC2CC2)[C@@H]2CCCO[C@H]12.O=C(O)C(F)(F)F.O=C(O)C(F)(F)F | 108.9% |
| CCCSCC(=O)NCc1cccc(CN(C)CC)c1 | 105% |
| Cn1cnn(Cc2ccccc2F)c1=O | -4.03% |
| O=C(C1CCCC1)N1CC2(CCNC2)OCc2ccccc21 (configuration not stated) | 106% |
| N#Cc1cccc(CN2CCC3(CC(C(=O)NCC4CC4)=NO3)C2)c1 (configuration not stated) | -1.937% |
| Cc1cccnc1C(Nc1nccc(C2CCCC2)n1)C1CC1 (configuration not stated) | -13.6% |
